Test results as given in PubChem BioAssay.
Activity calls are given as the source filed them.

Columns and labels:
Albumin (Bos taurus) = Albumin (Bos taurus) (UniProt P02769); assay: bovine serum albumin binders on microarray, profiling panel, artefact control for SMM control protein annotation, biochemical, small-molecule microarray, Alexa647 label, 635/667 nm fluorescence (AID 1118); conditions: BSA-A647 binding, fluorescence 635 nm, higher = more signal;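 further: score merges 667 nm emission intensity and signal-to-noise per printed compound spot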
[1] = small-molecule microarray binders of probe aXIP, primary screen, biochemical, NeuroSMM set, 635/667 nm fluorescence (AID 1119); conditions: higher = more signal, called active from +8 up or from −8 down;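 further: probe is the protein aXip251-270 applied at 1 µg/mL to compound-printed slides; binding of probe to printed compounds measured as 667 nm fluorescence plus signal to noise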
[2] = small-molecule binders of probe aNOTCH3, primary screen, biochemical, small-molecule microarray, 635/667 nm fluorescence (AID 1120); conditions: higher = more signal;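 further: probe is a biotin-tagged antibody raised against NOTCH3 rather than NOTCH3 protein; score merges spot fluorescence near 667 nm with spot signal to noise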
[3] = small-molecule binders of probe aNOTCH2, primary screen, biochemical, small-molecule microarray, 635/667 nm fluorescence (AID 1121); conditions: higher = more signal;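 further: score merges feature fluorescence read at 667 nm with its signal to noise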
[4] = molecular target: Carbonic anhydrase 2 (Homo sapiens) (UniProt P00918); assay: CAII small-molecule binders, profiling panel, biochemical, small-molecule microarray, Alexa647-labelled CAII (AID 1122); conditions: CAII-A647 binding fluorescence, higher = more signal
[5] = COS7 lysate on small-molecule microarray, probe aHis, 635 nm (AID 1123); conditions: COS7 cell lysate, fluorescence, higher = more signal;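 further: z-score combines 667nm fluorescence intensity with signal-to-noise per printed compound spot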
[6] = compound binding in COS7 lysate, probe aLAP1, primary screen, cell lysate, small-molecule microarray (AID 1124); conditions: probe aLAP1, fluorescence, higher = more signal;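 further: lysate comes from COS7 cells expressing LAP1 and is applied at 0.3 µg/mL; score merges spot fluorescence near 667 nm with signal-to-noise over triplicate slides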
Sam68 (KHDRBS1) = assay: Sam68 small-molecule binders, primary screen, biochemical, small-molecule microarray, 635 nm fluorescence (AID 1125); conditions: small-molecule microarray binding, higher = more signal;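 further: score merges 667 nm channel intensity with signal to noise over triplicate slides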
[7] = tested on: Chordin-like protein 2 (CHRDL2); assay: CHRDL2 small-molecule binders, primary screen, biochemical, small-molecule microarray, 635 nm fluorescence (AID 1126); conditions: small-molecule microarray binding, fluorescence 635 nm; higher = more signal;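 further: printed compound slides probed with Chrdl2 protein at 4 µg/mL for 1 h at 4 C; score merges 667 nm emission intensity with signal to noise over three replicate slides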
[8] = molecular target: Concanavalin-A (Canavalia ensiformis) (UniProt P02866); assay: ConA small-molecule binders, primary screen, artefact control for SMM control protein annotation, biochemical, small-molecule microarray, Alexa647 label, 635 nm (AID 1127); conditions: ConA-A647 binding fluorescence, higher = more signal;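 further: z combines 667 nm emission intensity with signal-to-noise across three replicate slides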
Chain of Concanavalin-A (Canavalia ensiformis) (P02866 whole entry, looked up): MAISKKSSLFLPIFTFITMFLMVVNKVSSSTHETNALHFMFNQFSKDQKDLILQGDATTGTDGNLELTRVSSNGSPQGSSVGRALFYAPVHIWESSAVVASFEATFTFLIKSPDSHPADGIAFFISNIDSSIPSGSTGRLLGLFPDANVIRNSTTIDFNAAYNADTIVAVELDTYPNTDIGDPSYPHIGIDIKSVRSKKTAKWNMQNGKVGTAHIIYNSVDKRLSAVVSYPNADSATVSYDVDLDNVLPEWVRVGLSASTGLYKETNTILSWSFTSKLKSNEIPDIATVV

Chain of Albumin (Bos taurus) (P02769 whole entry, looked up): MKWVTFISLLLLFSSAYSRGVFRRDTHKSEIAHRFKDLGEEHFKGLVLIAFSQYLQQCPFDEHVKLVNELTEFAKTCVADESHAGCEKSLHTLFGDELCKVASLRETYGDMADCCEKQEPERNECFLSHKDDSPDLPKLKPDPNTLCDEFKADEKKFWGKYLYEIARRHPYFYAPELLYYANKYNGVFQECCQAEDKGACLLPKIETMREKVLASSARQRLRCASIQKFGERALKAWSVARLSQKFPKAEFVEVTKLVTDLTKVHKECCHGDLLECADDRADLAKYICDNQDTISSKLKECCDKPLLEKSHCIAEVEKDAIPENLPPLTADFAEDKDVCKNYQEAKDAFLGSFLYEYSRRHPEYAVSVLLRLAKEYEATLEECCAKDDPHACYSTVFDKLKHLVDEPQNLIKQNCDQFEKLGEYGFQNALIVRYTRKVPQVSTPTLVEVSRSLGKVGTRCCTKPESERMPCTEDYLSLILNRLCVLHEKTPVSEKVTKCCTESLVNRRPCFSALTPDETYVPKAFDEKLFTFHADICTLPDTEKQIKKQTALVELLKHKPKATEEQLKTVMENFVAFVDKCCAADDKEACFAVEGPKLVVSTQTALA

SMILES	composite z-score (Albumin (Bos taurus))	composite Z-score [1]	composite z-score [2]	composite z-score [3]	composite z-score [4]	composite z-score [5]	composite z-score [6]	composite z-score (Sam68 (KHDRBS1))	composite z-score [7]	composite z-score [8]
COc1ccc(C(O)C2C=CC3C(=O)N(c4ccccc4)C(=O)C3N2Nc2ccccc2)c2ccccc12 (stereo not given)	0.705	0.0542 (inactive)	0.19	-0.0528	0.522	1.97	0.0206	-0.309	-0.841	0.69
CCOC1=C2C(c3ccc(C)cc3)N(S(=O)(=O)c3ccc(C)cc3)CC2n2c(=O)n(-c3ccccc3)c(=O)n2C1 (stereo not given)	0.495	0.193 (inactive)	0.125	-0.0276	0.639	2.65	0.91	1.35	0.339	1.14
CCCNC(=O)[C@@]1(C)c2ccccc2C(=O)N(Cc2cc(C(F)(F)F)cc(C(F)(F)F)c2)[C@H]1c1ccc(CO)cc1	-0.549	0.147 (inactive)	-0.198	-0.114	0.671	1.68	0.458	0.356	-1.08	-0.082
C[N+](C)(C)CCCC[C@@H]1NC(=O)[C@H]2C[C@@H](C(=O)O)[C@@H](c3cccc(OCCO)c3)N2C1=O	0.969	3.73 (inactive)	1.14	0.402	0.758	3.12	1.07	1.31	1.17	1.22
CCCNC(=O)[C@@]1(C)c2ccccc2C(=O)N(C(C)C)[C@H]1c1ccc(CO)cc1	-0.598	-0.305 (inactive)	-0.136	-0.102	0.673	1.63	0.65	-0.347	-0.95	-1.15
C=CCC(OC(C)=O)[C@@H]1[C@@H](N(Cc2cc3ccccc3o2)C(=O)c2ccc(C)cc2)c2cc(OCCCO)ccc2N1C(=O)c1ccc(-c2ccccc2)cc1 (stereo not given in full)	-0.0944	0.0882 (inactive)	0.102	-0.18	0.0677	0.263	-0.161	0.318	0.073	-0.0198
O=C(NCC(O)CO)[C@]1(CCS(=O)(=O)c2ccccc2)N=C(c2ccc(OCCCO)cc2)O[C@@H]1c1ccccc1 (stereo not given in full)	1.11	-0.262 (inactive)	-0.095	-0.0392	0.761	3.41	0.944	1.23	-1.41	0.87
CC1CC/C=C\[C@H]2OC34C=CCN(c5ccc6ccccc6c5)C(=O)[C@H]3N(CCCCCO)C(=O)[C@@H]4C2C(=O)O1 (stereo not given in full)	-0.158	0.322 (inactive)	-0.372	-0.0941	-0.622	-0.357	-0.615	-1.95	-1.25	-1.23
CC1CC/C=C\[C@H]2OC34C=CCN(Cn5nnc6ccccc65)C(=O)[C@H]3N(CCCO)C(=O)[C@@H]4C2C(=O)O1 (stereo not given in full)	0.757	0.372 (inactive)	-0.272	-0.115	0.926	0.016	1.2	-0.119	-1.33	-0.668
O=[N+]([O-])c1ccc(C[n+]2ccc(CCCO)cc2)o1	0.766	-0.138 (inactive)	0.277	0.0655	0.82	1.82	0.313	0.916	0.793	1.09
C=CCOC(=O)[C@H]1[C@@H]2C(=O)O[C@@H](c3ccccc3)[C@@H](c3ccccc3)N2[C@@H](c2ccc(OCCOC(=O)[C@H]3C[C@H]4C(=O)N[C@@H](CCCC[N+](C)(C)C)C(=O)N4[C@H]3c3ccc(O)cc3)cc2)[C@]12C(=O)Nc1ccccc12	-0.317	0.0338 (inactive)	0.0306	-0.14	0.456	0.776	0.411	0.028	0.518	0.843
CN(C)CCCC[C@@H]1NC(=O)[C@@H]2C[C@H](C(=O)NCCCCCCN)[C@H](c3ccc(O)cc3)N2C1=O	-0.254	0.142 (inactive)	0.575	0.271	0.674	1.81	0.821	1.31	0.808	0.616
C[N+](C)(C)CCCC[C@@H]1NC(=O)[C@@H]2C[C@H](C(=O)NCCCCCCNC(=O)CS)[C@H](c3cccc(OCCO)c3)N2C1=O	-0.658	0.802 (inactive)	-0.0984	-0.174	0.332	1.04	0.264	0.129	0.393	-0.258
CN1C(=O)C2C=CC(C(O)c3ccc(Br)cc3)N(Nc3ccccc3)C2C1=O (stereo not given)	0.768	0.304 (inactive)	0.145	0.0498	0.678	0.991	0.204	0.168	-0.723	-0.597
C=C(/C(=C/C[C@@H](OC(=O)c1ccncc1)c1ccc(CO)o1)c1cc(C(=O)OC)ccc1OC)C(C)C	0.83	0.459 (inactive)	0.0311	-0.109	0.588	1.13	0.812	1.3	0.737	1.08
O=C(NCC(O)CO)[C@@]1(Cc2ccccc2)COC(c2ccc(OCCCO)cc2)=N1 (stereo not given in full)	0.536	-0.936 (inactive)	-0.0984	-0.189	0.738	0.737	-0.192	-0.274	-0.445	-1.4
Cc1ccc(S[C@]2(C(=O)NCCN3CCOCC3)CC(=O)N(C3CCCCC3)[C@@H]2c2ccc(CO)cc2)cc1	0.869	0.562 (inactive)	0.0525	-0.0621	0.617	1.83	0.437	1.16	-0.179	1.07
